Most compounds without a hit are left out; they make up all but 8% or so of the library.
LASV entry inh = qHTS for Inhibitors of binding or entry into cells for Lassa Virus. Lassa virus pseudotype entry inhibition, cell reporter. Potency, µM (highest dose often 37.9 µM), for inactives: top-dose activity change, negative = inhibition, actives largely listed as inhibitors. 1.2% of 300,000 active. AID 540256, 2011; calls by dose curve; tested in HEK293 cells; further: potency means the concentration at half of the fitted maximal effect; on the % scale 0 is the no-effect control and ±100 the full control effect; nearly all actives have a fitted effect of over 50% in size
HCMV inh = qHTS Assay for inhibitors of the human cytomegalovirus (HCMV) | HFF cells, HCMV-luciferase reporter, 72 h; hits give low values | activity change, negative = inhibition, % at 57.5 µM | AID 1259415, 2018 | 4.5% of 410,000 active; in the data active means activity change below about -60%; inconclusive means no clear call, values can overlap the other calls; inactive means above about -39%; further: on the % scale 0 is the no-effect control and ±100 the full control effect
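Luciferase read-out from HCMV-luciferase-infected HFFs (MOI 1 PFU/cell) 72 h post infection at 37C; compounds added after 16 h cell attachment; activity normalized between buffer-only basal and Salinomycin (10uM) inhibitor controls.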
SARS PLpro yeast = qHTS of Yeast-based Assay for SARS-CoV PLP | S. cerevisiae expressing SARS-CoV PLpro, growth rescue | Potency, µM (titrated, usually from 32.9 µM), without a hit: top-dose activity, positive = growth rescue, usual class: activators | 0.19% of 330,000 active | AID 485353, 2010; calls by dose curve; further: potency means the concentration at half of the fitted maximal effect; 0% is about no effect; nearly all actives have a fitted effect of over 55% in size
Marburg entry inh = qHTS for inhibitors of binding or entry into cells for Marburg Virus; Marburg virus pseudotyped entry inhibition, cell reporter; Potency, µM (highest dose often 37.8 µM), for the others: top-dose activity change, negative = inhibition, usual class: inhibitors; 1.8% of 300,000 active; AID 540276, 2011; calls by dose curve; tested in HEK293 cells; further: potency means the concentration at half of the fitted maximal effect; on the % scale 0 is the no-effect control and ±100 the full control effect
HCV inh = qHTS Assay for Inhibitors of Hepatitis C Virus (HCV); Huh7.5.1 HCVcc-Cre infection, luciferase reporter, 44 h; AID 651820, 2012; Potency, µM (doses to about 41.8 µM), for inactives: at the highest dose activity change, negative = inhibition, actives largely listed as inhibitors; 3.4% of 340,000 active; active means well fitted inhibition curve with a large enough effect; inconclusive means small, poorly fitted or top-dose-only effect, or another doubt; inactive means no such curve, though single readings can be large or run the other way; further: potency means the concentration at half of the fitted maximal effect; on the % scale 0 is the no-effect control and ±100 the full control effect
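Compounds are dispensed onto cells plated 4 h earlier at 1,000 per well, with HCVcc-Cre virus (about 0.5 moi) added next. Following 44 h of culture, luminescent signal is measured for 15 sec after 15 min with substrate at room temperature.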
FMDV inh = High Throughput Screening for Foot and Mouth Disease Virus Antivirals; FMDV antiviral cell-based qHTS; Potency, µM (top dose mostly 57.9 µM), without a hit: at the top dose activity change, negative = inhibition, usual class: inhibitors; 1.2% of 410,000 active; calls by dose curve; tested in HEK293T cells; further: read-out not given here; potency means the concentration at half of the fitted maximal effect; on the % scale 0 is the no-effect control and ±100 the full control effect; nearly all actives have a fitted effect of over 45% in size
Active calls of the source: *; ? = inconclusive; nt = not tested or not shown; + = active, no number; [ ] = remark or other dose.

SMILES	LASV entry inh	HCMV inh	SARS PLpro yeast	Marburg entry inh	HCV inh	FMDV inh
Cc1cn([C@@H](CCCCNC(=O)OC(C)(C)C)C(=O)NCCCCCCCCCCC(=O)N2CCN(C(=O)OC(C)(C)C)CC2)nn1	nt	nt	0%	nt	?	11µM*
COc1ccc(CN2CCN(c3ncnc4sc5c(c34)CC(C)CC5)CC2)cc1F (stereo not given)	-6%[46.1 µM]	14	nt	5%[46.1 µM]	nt	?
Clc1nc(-c2ccccc2)c2ccccc2n1	2%[46.1 µM]	39	7%	-3%[46.1 µM]	5%	-13%
O=C(Nc1nccs1)C1CC(=O)N(c2ccccc2Cl)C1 (stereo not given)	6%	9	0%	5%	14%	-4%
CCOc1cc(NC(=S)NCC2CCCO2)c(OCC)cc1NC(=O)c1cccc(F)c1 (stereo not given)	-2%	4	0%	?	?	6%
Nc1c(C(=O)Nc2ccc(F)cc2)sc2nc(-c3ccco3)ccc12	?	-14	-3%	?	?	0%
Cc1cccc(C)c1OCC(=O)N1CCC(c2nc3ccccc3o2)CC1	21%[46.1 µM]	-20	nt	4%[46.1 µM]	nt	-17%
COc1ccc(CCNC(=O)C2CCN(Cc3nc(-c4ccc(OC)c(OC)c4)oc3C)CC2)cc1OC	1%[46.1 µM]	-2	nt	2%[46.1 µM]	nt	-15%
CC(=O)N1CCC2(CC1)CN(c1ccccc1)C2	nt	nt	nt	nt	nt	-11%
O=c1cc(-c2ccc(O)c(O)c2)oc2ccc3ccccc3c12	?	-5	0%	?	?	6.3µM*
Cc1cc(OCC(=O)NCc2cccnc2)c2c3c(c(=O)oc2c1)CCCC3	nt	0	-3%	nt	10µM*	-8%
O=c1c2ccccc2oc2ccc(-c3ccc4cc[nH]c4c3)cc12	nt	nt	-7%	nt	16µM*	-14%
CO[C@H](C1CCCCC1)[C@H](C)C=CCC(=O)OCCCc1ccccc1	?	nt	nt	5%[14.2 µM]	nt	nt
O=C(CSc1nccn1-c1ccc(Cl)cc1)Nc1cccc2ccccc12	?	?	nt	nt	nt	-17%
C[C@H]1CCC/C=C/[C@@H]2C[C@H](O)C[C@H]2[C@H](O)/C=C/C(=O)O1	nt	-98*	nt	nt	0.56µM*	-25%
Cc1ccc(-c2nn3c(C)nnc3s2)cc1NCc1c(F)cccc1Cl	?	-76*	-4%	9.2µM*	?	nt
COc1ccc(-c2sc3ccccc3c2C#CCO)cc1	nt	?	-32%	nt	28µM*	-23%
N=c1c2c(n(Cc3ccc(Cl)cc3)c3c1CCC3)CCC2	?	-102*	-8%	?	?	?
Cc1ccc2[nH]c(-c3cccc(F)c3)cc(=O)c2c1	-13%	-69*	3%	?	?	38%
Cc1ccc(S(=O)(=O)c2cn(CC(=O)Nc3ccccc3C)c3cc4c(cc3c2=O)OCO4)cc1	-9%[46.1 µM]	3	nt	?	nt	-2%
Cc1ccccc1NC(=O)CCc1c(C)nn(-c2ccc(N3CCOCC3)nn2)c1C	8%[46.1 µM]	+	21%	4%[46.1 µM]	19%	-5%
COC1C(=O)CCC2(CO2)C1(O)C1(C)OC1CC=C(C)C (stereo not given)	nt	-76*	nt	nt	nt	nt
CCc1cc(-c2[nH]ncc2-c2ccc(OC)cc2)c(O)cc1O	?	-98*	1%	?	4µM*	11µM*
O=C(CSc1ccncc1)NCC1Cc2cccc(-c3cncnc3)c2O1 (stereo not given)	nt	nt	nt	nt	nt	3%
CCOC(=O)c1c(-c2ccccc2)csc1NC(=O)c1nc(S(=O)(=O)CC)ncc1Cl	-17%[46.1 µM]	-98*	nt	?	nt	14µM*
SMILES	LASV entry inh	HCMV inh	SARS PLpro yeast	Marburg entry inh	HCV inh	FMDV inh
COc1ccccc1NS(=O)(=O)c1ccc(N/N=C(\C)C(C)C)c([N+](=O)[O-])c1	?	-61*	-5%	?	?	-10%
c1ccc(COc2ccc(Oc3nc(N4CCCCC4)nc(N4CCOCC4)n3)nn2)cc1	5.8µM*	19	-7%	?	4%	-20%
O=C(NC1CCCCC1)Oc1cc2oc(=O)sc2cc1Cl	2%[46.1 µM]	-20	-22%	-1%[46.1 µM]	-6%	25µM*
CCOc1ccc(S(=O)(=O)Nc2ccc(C(=O)NCCCN3CCOCC3)cc2)cc1	6%	14	1%	13%	?	11%
COc1cc(CN2CC(=O)N(c3cccc(Cl)c3C)C2=S)cc(OC)c1OC	nt	-63*	-5%	nt	-20%	?
CCOC(=O)C1CCN(C(=O)CCn2c(=O)oc3ccccc32)CC1	nt	-17	nt	nt	nt	-23%
COc1ccc(CNC(=O)N2CC3ON=C(c4ccccc4C)C3C2)cc1 (stereo not given)	nt	-31	nt	nt	nt	nt
Cc1cccc(-n2c(-c3csc4ccccc34)n[nH]c2=S)c1	1%	-70*	13%	2%	-12%	-22%
FC(F)(F)c1cc(-c2cnc3ccc(NCc4ccco4)nn23)cc(C(F)(F)F)c1	nt	-10	nt	nt	nt	nt
COC(=O)N[C@@H](c1ccc(Cl)cc1)C(C(C)=O)C(=O)OC (stereo not given in full)	nt	nt	nt	13%[14.2 µM]	nt	nt
Cc1[nH]c2ccccc2c1/C=C/c1cc[n+](C)cc1	?	-69*	-7%	-8%	?	-20%
Cc1cc(NC(=O)COC(=O)c2cc([N+](=O)[O-])ccc2N2CCOCC2)ccc1Br	?	-37	-14%	?	7.1µM*	32µM*
COC(=O)c1c(-c2ccc(Br)cc2)csc1NC(=O)Cc1ccc(OC)c(OC)c1	2%	?	-9%	-20%	?	?
CC(C)COCC(CN(Cc1ccccc1)c1ccccc1)N1CCCC1 (stereo not given)	13%	-67*	-1%	?	4%	?
CCOC(=O)c1c(-c2ccccc2)csc1NC(=O)c1nn(CC)cc1Br	?	11	13%	10µM*	?	nt
CCC(NC(=O)c1cc(COc2cncc(Cl)c2)on1)c1ccncc1 (stereo not given)	nt	?	16%	nt	?	-16%

High-throughput results deposited in PubChem BioAssay by National Center for Advancing Translational Sciences (NCATS).
